This note sets out measurements from PubChem BioAssay (NCI).

Compounds without any hit were thinned out: in the full panel of roughly 83,000, 20% have a hit.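 Each cell line was grown in a 96-well plate and treated with one concentration of compound for 48 hours. Values below 10 were considered active.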 Values without a mark were called inactive. Active and inactive are the calls of the source.

Holding throughout (test): NCI-60 one-dose screen, 48 h (100 = growth as untreated, 0 = no growth, -100 = all killed)
Holding throughout (settings): 10 µM unless noted

Assay [1] relates to DU-145 prostate.
Assay [2] concerns K-562 leukemia.
In assay [3] the test system is MALME-3M melanoma.
The subject of assay [4] is MDA-MB-231 breast.
Assay [5] deals with RXF 393 renal.
For assay [6], the system named is SF-268 CNS.
For assay [7], the system named is SF-295 CNS.
Assay [8] relates to SF-539 CNS.
Assay [9] concerns UACC-257 melanoma.
Assay [10] relates to M14 melanoma.

Turning to `C=C(C)[C@@H]1CC=C2c3sc(-c4ccc(C)cc4)nc3C[C@@H](C)[C@]2(C)C1`, the growth was 114% in assay [1]; 97% in [2]; 104% in [3]; 107% in [4]; 113% in assay [5]; 99.7% in [6]. Besides, the growth in assay [7] is 104%; in assay [8], 102%; in assay [9], 105%; in [10], 100%.
Consider `Cn1c(=O)c2c(nc(Cl)n2CCl)n(C)c1=O`, for which the growth in assay [1] is 113%; in assay [2] it was 21.3%; in assay [3], 75.6%; in assay [4], 105%; in [5] it was 53%; in assay [6] it was 104%. In addition, the growth was 112% in assay [7], 103% in assay [8], 84.5% in assay [9] and 12.4% in assay [10].
Take `Oc1ccc(CN2CCC(N3CCOCC3)CC2)c2cccnc12`: the growth in assay [1] is 29.3%; in [2] it was 12.9%; in assay [3], -0.979% (active); in assay [4], 31%; in assay [5], 13.1%; in assay [6], 32.3%. In addition, the growth in assay [7] was 5.68% (active); in assay [8], 13.6%; in assay [9] it was 7.47% (active); in [10], 24.2%.
For the compound `COc1ccc(NC(=O)CSc2nnc(-c3cc(-c4ccccc4)nc4ccccc34)n2-c2ccccc2)cc1`, the growth in assay [1] was 99.7%; in [2] it was 84.8%; in [3], 88.7%; in [4] it was 89.3%; in assay [5], 99%; in [6], 90.8%. The growth in assay [7] is 97.4%; in [8], 100%; in assay [9] it was 99.2%; in [10], 98.1%.
Regarding `COc1ccc2c(c1)CCCN2c1c2ccccc2nc2ccccc12`, the growth in assay [1] is 5.71% (active); in assay [2], 9.39% (active); in assay [3] it was 55.3%; in [4], 6.06% (active); in assay [5], 27.1%; in assay [6], 33.7%. In addition, the growth in assay [7] is 8.45% (active); in assay [8], -26.4% (active); in assay [9], 71.2%; in assay [10], 3.64% (active).
Turning to `Nc1cc2c3c(cccc3c1)C(=O)N(CCN1CCCC1)C2=O`, the growth is 28.4% in [1]; 14.7% in assay [2]; 41.5% in assay [3]; 55.2% in [4]; 48.2% in assay [5]; 33.7% in assay [6]. In addition, the growth was 44.5% in assay [7], 29% in assay [8], 51.3% in assay [9] and 49.4% in assay [10].
For `Cc1ccc2nc(NC(=O)CSc3nc(Nc4ccc([N+](=O)[O-])cc4)c(C#N)c(-c4ccccc4)n3)sc2c1`, the growth in [1] is 104%; in assay [2] it was 87.6%; in assay [3], 110%; in [4], 93.7%; in assay [5], 92.7%; in [6], 93.7%. Moreover, the growth was 95.6% in [7], 92.8% in assay [8], 105% in [9] and 114% in [10].
As for `O=C(c1ccccc1)c1c(/C=C/c2ccc(Cl)cc2)nc2ccccc2c1/C=C/c1cccs1`, the growth is 107% in assay [1]; 83.6% in assay [2]; 99.3% in [3]; 94.4% in assay [4]; 104% in assay [5]; 93.5% in assay [6]. The growth in [7] was 102%; in assay [8], 97.3%; in [9], 87.7%; in [10] it was 96.8%.
For `N#Cc1c(N2CCNCC2)nc2sc3cc(Cl)c(Cl)cc3n2c1=N`, the growth was 122% in [1]; 77.4% in assay [2]; 119% in [3]; 84.1% in assay [4]; 19.1% in assay [5]; 117% in [6]. Also, the growth in assay [7] is 113%; in assay [8], 86.1%; in [9] it was 124%; in assay [10], 106%.
In the case of `CN(C)CCC=C1c2ccccc2C(C)(C)c2ccccc21`, the growth in assay [1] was 35.9%; in assay [2], 32.7%; in assay [3], 78.9%; in assay [4], 75%; in assay [5], 66.4%; in assay [6] it was 95.9%. The growth in assay [7] is 67.2%; in assay [8], 61.2%; in assay [9] it was 24.2%; in assay [10], 11.6%.
As to `CC1=CN2C(=O)C3C4=C(CCCC4)SC3N=C2CN1c1c(C)cccc1C` (stereo not given), the growth in assay [1] is 104%; in assay [2], 45.8%; in assay [3], 89.7%; in assay [4] it was 83.9%; in assay [5], 67%; in assay [6], 89.1%. The growth was 81.6% in assay [7], 96.7% in assay [8], 99.4% in assay [9] and 96.6% in [10].
`O=c1[nH]nc(-c2ccccc2)c2c(-c3ccccc3)onc12`: the growth in [1] was 25.1%; in assay [2], 9.89% (active); in [3] it was 37.2%; in assay [4], 50.3%; in assay [5], 12.3%; in assay [6], 42%. Further, the growth in [7] is 35.7%; in assay [8] it was 0.0732% (active); in assay [9], 71.2%; in assay [10], 45.4%.
